Records with an inconclusive call do not appear. The source made the active and inactive calls. Unless noted, the call rests on the fitted dose curve; in most records, active means well fitted curve in either direction with a large enough effect (not every such curve was filed as active); inconclusive means small, poorly fitted or top-dose-only effect, or another doubt; inactive means flat fitted curve, though single readings scatter.
Experiments:
[1] = AP1 Signaling Pathway (AID 357); conditions: ME-180 AP-1-bla reporter, EGF-induced, beta-lactamase ratio, 5 h; at 17.2 µM (top of the series) unless noted;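 further: ME-180 reporter cells stimulated with EGF at its EC50 level; on the % scale 0 is the no-effect control and ±100 the full control effect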
Method in brief: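 In this screen, ME-180 cells in Opti-MEM with 0.5% dialyzed FBS received EC50 EGF and compound titrations for 5 h. AP-1 reporter beta-lactamase was detected via CCF4 ratio, giving AC50 for positive and negative modulators.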

[2] = NFAT Signaling Pathway (AID 444); conditions: Jurkat NFAT-bla M1, carbachol, beta-lactamase ratio, 5 h; at 17.2 µM (top of the series) unless noted;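 further: carbachol stimulus at about its EC50 of 1 µM final; on the % scale 0 is the no-effect control and ±100 the full control effect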
Method in brief: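 Read-out: CCF4 FRET ratio (460 nm/530 nm) after 1 h RT dye loading, used for %activity and AC50 from titration series. Cells: Jurkat NFAT-β-lactamase/M1 line, treated with compound plus 1 uM carbachol for 5 h, 37 °C.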

[3] = Stat Signaling Pathway (AID 446); conditions: ME-180 SIE beta-lactamase reporter, IL-6 stimulated, 5 h; at 17.2 µM (top of the series) unless noted;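 further: ME-180 cervical cancer cells given 40 pM IL-6 alongside compound; SIE-controlled beta-lactamase reporter measured as 460/530 nm FRET emission ratio; on the % scale 0 is the no-effect control and ±100 the full control effect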
Method in brief: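 Reporter line: ME-180 cervical carcinoma, SIE-beta-lactamase. Treatment: compound with 40 pM IL-6, 5 hrs, 37 C, in low-serum OPTI-MEM with 10 mM HEPES pH 7.3. Detection: 460/530 nm fluorescence.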

[4] = target: Glucocorticoid receptor (Homo sapiens) (UniProt P04150); experiment: GR-GFP Redistribution (AID 450;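 active means compounds whose dose series gives a full or clear partial fitted curve of increased nuclear translocation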; further: potency means the concentration at half of the fitted maximal effect)
Sequence of Glucocorticoid receptor (Homo sapiens) (P04150 whole entry, looked up): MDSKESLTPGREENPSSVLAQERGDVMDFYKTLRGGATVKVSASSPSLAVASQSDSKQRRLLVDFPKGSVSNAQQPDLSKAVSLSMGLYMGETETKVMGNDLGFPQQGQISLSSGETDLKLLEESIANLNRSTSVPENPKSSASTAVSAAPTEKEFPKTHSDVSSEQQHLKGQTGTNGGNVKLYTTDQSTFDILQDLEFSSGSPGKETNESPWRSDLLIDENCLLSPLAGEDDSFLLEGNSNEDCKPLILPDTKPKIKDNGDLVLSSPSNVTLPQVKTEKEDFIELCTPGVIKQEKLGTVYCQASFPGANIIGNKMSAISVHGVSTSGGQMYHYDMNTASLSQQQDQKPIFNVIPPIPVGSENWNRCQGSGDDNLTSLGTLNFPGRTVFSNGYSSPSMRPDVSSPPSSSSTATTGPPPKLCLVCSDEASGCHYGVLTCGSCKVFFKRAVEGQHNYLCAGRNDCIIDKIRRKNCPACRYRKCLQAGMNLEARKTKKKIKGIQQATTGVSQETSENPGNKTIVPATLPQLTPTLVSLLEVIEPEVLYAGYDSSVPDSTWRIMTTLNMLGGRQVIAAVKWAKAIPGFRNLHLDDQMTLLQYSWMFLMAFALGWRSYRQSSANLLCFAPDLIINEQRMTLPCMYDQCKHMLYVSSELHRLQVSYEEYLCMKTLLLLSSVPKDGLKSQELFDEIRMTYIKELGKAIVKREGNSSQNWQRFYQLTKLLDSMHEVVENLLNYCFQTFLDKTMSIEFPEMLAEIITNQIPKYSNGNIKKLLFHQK

COc1ccc(/C(O)=C2/C(=O)C(=O)N(CCN3CCOCC3)C2c2ccccn2)cc1 (stereo not drawn)
inactive: activity change, negative = inhibition [1] 7.11% | activity change, negative = inhibition [2] 6.7% | activity, negative = inhibition [3] 0.702% | Potency [4] > 20.6 µM

Cc1ccc2[nH]c3c(c2c1)CN(C(=O)CN1CCN(c2ccccn2)CC1)CC3
inactive: activity change, negative = inhibition [1] -13.5% | activity change, negative = inhibition [2] 22.4% | activity, negative = inhibition [3] -12.2% | Potency [4] > 20.6 µM

CC(C)c1cc(NCCN2CCOCC2)n2c(nc3ccccc32)c1C#N
inactive: activity change, negative = inhibition [1] -4.92% | activity change, negative = inhibition [2] 6.15% | activity, negative = inhibition [3] 9.84% | Potency [4] > 20.6 µM

CCCCc1[nH]c(=O)c(C#N)c2c1CSC(C)(C)C2
inactive: activity change, negative = inhibition [1] 15.5% | activity change, negative = inhibition [2] -2.98% | activity, negative = inhibition [3] 3.1% | Potency [4] > 20.6 µM

O=C(NCc1ccco1)c1ccc(=O)oc1
inactive: activity change, negative = inhibition [1] 13.8% | activity change, negative = inhibition [2] 6.96% | activity, negative = inhibition [3] -6.97% | Potency [4] > 20.6 µM

ONC(=Nc1ccccc1)C(=Nc1ccccc1)NO
inactive: activity change, negative = inhibition [1] 4.05% | activity change, negative = inhibition [2] 9.94% | activity, negative = inhibition [3] -0.28% | Potency [4] > 20.6 µM

CC(C)C1Cc2c(C#N)c(N)sc(=S)c2CO1 (stereo not drawn)
inactive: activity change, negative = inhibition [1] -19.3% | activity change, negative = inhibition [2] -23.4% | activity, negative = inhibition [3] 1.85% | Potency [4] > 20.6 µM

CCOC(=O)C1Cc2c([nH]c3ccccc23)C(C)N1 (stereo not drawn)
inactive: activity change, negative = inhibition [1] -10.7% | activity change, negative = inhibition [2] 2.1% | activity, negative = inhibition [3] -9.52% | Potency [4] > 20.6 µM

O=C(CNC1=NCCC1)c1ccc2c(c1)OCCO2
inactive: activity change, negative = inhibition [1] 5.51% | activity change, negative = inhibition [2] -10.1% | activity, negative = inhibition [3] -3.23% | Potency [4] > 20.6 µM

c1ccc2c(c1)[nH]c1c(N3CCN(C4CCCCC4)CC3)ncnc12
inactive: activity change, negative = inhibition [1] 2.02% | activity change, negative = inhibition [2] -22.7% | activity, negative = inhibition [3] 0.857% | Potency [4] > 20.6 µM

Cc1nc2c(o1)CCc1ccccc1C2N1CCN(C)CC1 (stereo not drawn)
inactive: activity change, negative = inhibition [1] 22.5% | activity, negative = inhibition [3] 3.94% | Potency [4] > 20.6 µM
active: activity change, negative = inhibition [2] -82.4%

COc1ccc(/C(O)=C2/C(=O)C(=O)N(CCCN(C)C)C2c2ccccc2)cc1OC (stereo not drawn)
inactive: activity change, negative = inhibition [1] -9.48% | activity change, negative = inhibition [2] -0.461% | activity, negative = inhibition [3] 8.71% | Potency [4] > 20.6 µM

O=C(OCCN1CCOCC1)c1ccc(OCCN2CCOCC2)cc1
inactive: activity change, negative = inhibition [1] 1.65% | activity change, negative = inhibition [2] -7.8% | activity, negative = inhibition [3] -3.54% | Potency [4] > 20.6 µM

CCOCCN(C(=O)COC)c1cccc(OC)c1
inactive: activity change, negative = inhibition [1] 20.2% | activity change, negative = inhibition [2] 2.78% | activity, negative = inhibition [3] 6.59% | Potency [4] > 20.6 µM

COC(=O)c1ccc(=O)n(Cc2ccc3c(c2)OCO3)c1
inactive: activity change, negative = inhibition [1] -0.911% | activity change, negative = inhibition [2] 6.79% | activity, negative = inhibition [3] -1.86% | Potency [4] > 20.6 µM

CCOC(=O)Oc1ccc2c(c1)C(C)=CC(C)(C)N2C(=O)OCC
inactive: activity change, negative = inhibition [1] 4.5% | activity change, negative = inhibition [2] -5.18% | activity, negative = inhibition [3] 4.48% | Potency [4] > 20.6 µM

CCN(CC)CCN1C(=O)C(=O)/C(=C(/O)c2ccc(C)cc2)C1c1cccnc1 (stereo not drawn)
inactive: activity change, negative = inhibition [1] 4.64% | activity change, negative = inhibition [2] -5.95% | activity, negative = inhibition [3] 7.25% | Potency [4] > 20.6 µM

Source: PubChem BioAssay (NCATS)
